Results filed as inconclusive are left out. Active and inactive are the calls of the source. Calls follow the shape of the dose curve; as a rule, active = well fitted cell-killing curve with a large enough effect in the repeat runs; inconclusive = weak or mixed curves, or effect the other way; inactive = flat fitted curve, though single readings scatter.
assay: qHTS RealTime-Glo MT Cell Viability Assay in HEK293 cells - 24 hour (AID 1224886); conditions: RealTime-Glo luminescence; series mostly up to 76.8 µM; activity change, negative = cytotoxicity: at the top concentration; also: nearly all actives have a fitted effect of over 50% in size; as to activity change, negative = cytotoxicity: top concentration of the series differs between compounds
From the text: National Center for Advancing Translational Sciences [NCATS]
NIH Chemical Genomics Center [NCGC]
U.S. Environmental Protection Agency [EPA]
National Institutes of Environmental Health Sciences [NIEHS]
National Toxicology Program [NTP]
U.S. Food and Drug Administration [FDA]
Measure of cell viability is critical in the cell-base assay. Analysis of cell viability is necessary for the characterization of cell responses to cytotoxic drugs and environmental stress. A RealTime-Glo MT Cell Viability Assay to monitor cell viability in real time of continues cell culture during 40 hours of compound treatment was used to screen Tox21 10K library compounds in Hek293 cells. The RealTime-Glo MT Cell Viability Assay is a nonlytic, homogeneous, bioluminescent method to measure cell viability in real time using a simple, plate-based method. The assay involves adding NanoLuc luciferase and a cell-permeant prosubstrate to cells in culture. Viable cells reduce the proprietary prosubstrate to generate a substrate for NanoLuc luciferase. This substrate diffuses from cells into the surrounding culture medium, where it is rapidly used by the NanoLuc Enzyme to produce a luminescent signal. The signal correlates with the number of viable cells, making the assay well suited for cytotoxicity studies.
Tox21 Assay Protocol Summary:
The mixture of Hek293 cell suspension and reagents were dispensed at 600cells/6 ul/well in 1536-well tissue culture treated black solid bottom plates using a Multidrop dispenser. After the assay plates were incubated at a 37 C/5% CO2 incubator for 5 hours, 23 nL of compounds dissolved in DMSO, positive and negative controls was transferred to the assay plate by a pintool work station. The plates were incubated at 37 C for 40 hours. The luminescence intensity were measured at 0h, 8h, 16h, 24h, 32h and 40h time points using ViewLux plate reader during compound treatment.
% is scaled to controls: 0 for no effect and ±100 for the full control effect; potency is read from the fitted curve at half-maximal effect.

Row | SMILES | activity change, negative = cytotoxicity | Potency
1 | O=C1OC(=O)c2cc(-c3ccc4c(c3)C(=O)OC4=O)ccc21 | 0.642% (inactive) | 
2 | Cc1c(Cl)c(=O)oc2cc(O)ccc12 |  | 49 µM (active)
3 | CN(C[C@@H](CC[N+]12CCC(C3CCCCC3)(CC1)CC2)c1ccc(Cl)c(Cl)c1)C(=O)c1cc(C(F)(F)F)cc(C(F)(F)F)c1 |  | 3.09 µM (active)
4 | CN1CC[C@H](c2c(O)cc(O)c3c(=O)cc(-c4ccccc4Cl)oc23)[C@H](O)C1 |  | 0.151 µM (active)
5 | c1ccc(-c2ccc(C(c3ccccc3)n3ccnc3)cc2)cc1 (stereo not given) |  | 30.1 µM (active)
6 | Cc1ccc(S(=O)(=O)C(I)I)cc1 |  | 12.3 µM (active)
7 | CCCCCN=C(N)N/N=C/c1c[nH]c2ccc(OC)cc12 |  | 4.77 µM (active)
8 | CCC1(C)C(=O)N(Cl)C(=O)N1Cl (stereo not given) | 5.85% (inactive) | 
9 | Clc1ccc2c(Cl)ccnc2c1 | -12.1% (inactive) | 
10 | C=C[Si](C)(C)Cl | -3.65% [at 6.97 µM] (inactive) | 
11 | CCCCCCCCCCCC(=O)Cl | 3.11% (inactive) | 
12 | CC/C=C(\C)C=O | 10.8% (inactive) | 
13 | CCOc1nc(F)cc2nc(S(=O)(=O)Nc3c(Cl)cccc3C(=O)OC)nn12 | 8.05% (inactive) | 
14 | O=c1cc[nH]cc1 | -0.178% (inactive) | 
15 | CCN(CCC#N)c1ccc(N=Nc2ccc([N+](=O)[O-])cc2)cc1 | -2.89% (inactive) | 
16 | CN[C@H]1CC[C@@H](c2ccc(Cl)c(Cl)c2)c2ccc(S(N)(=O)=O)cc21 |  | 21.9 µM (active)
17 | NCc1ccco1 | 12.6% (inactive) | 
18 | c1ccc(-c2nc3ccccc3[nH]2)cc1 |  | 21.9 µM (active)
19 | CCC(C)(C)c1ccc(CC(C)CN2C[C@@H](C)O[C@@H](C)C2)cc1 (stereo not given in full) | -29.1% [at 35.3 µM] (inactive) | 
20 | Cc1cc(Br)ccc1NC(=O)CCl |  | 30.9 µM (active)

Row | SMILES | activity change, negative = cytotoxicity | Potency
21 | CN1CCN(CCCN2c3ccccc3Sc3ccc(C(F)(F)F)cc32)CC1 |  | 23.9 µM (active)
22 | N#Cc1nc(Cl)c(Cl)c(Cl)c1Cl |  | 1.95 µM (active)
23 | COc1c(Br)cc(Br)c(C)c1Br | 0.0161% (inactive) | 
24 | Nc1ccc(Oc2cccc(Oc3ccc(N)cc3)c2)cc1 | -22% (inactive) | 
25 | CO[Si](OC)(c1ccccc1)c1ccccc1 | -20% (inactive) | 
26 | O=C(NCc1ncc(C(F)(F)F)cc1Cl)c1c(Cl)cccc1Cl |  | 21.9 µM (active)
27 | CC(Cc1ccc(O)c(O)c1)C(C)Cc1ccc(O)c(O)c1 (stereo not given) |  | 34.7 µM (active)
28 | Nc1ccc(F)c([N+](=O)[O-])c1 | 7.78% (inactive) | 
29 | C/C=C/C(=O)C1=C(C)C=CCC1(C)C | -1.26% (inactive) | 
30 | Cc1ccc(Cl)c(N)c1Cl | 0.577% (inactive) | 
31 | Cn1c(=O)[nH]c2ncn(C)c2c1=O | 0.861% (inactive) | 
32 | c1ccc(C[P+](c2ccccc2)(c2ccccc2)c2ccccc2)cc1 |  | 1.74 µM (active)
33 | C=CCc1cc(S(=O)(=O)c2ccc(O)c(CC=C)c2)ccc1O |  | 27.5 µM (active)
34 | CC(C)=NNC(N)=S | 2.65% (inactive) | 
35 | Cn1ccnc1 | 8.97% (inactive) | 
36 | Brc1cc(Br)cc(Br)c1 | -1.12% (inactive) | 
37 | Nc1ccc(Cl)c([N+](=O)[O-])c1 | -13.8% (inactive) | 
38 | O=[N+]([O-])c1ccc(CO)cc1 | 9% (inactive) | 
39 | Cc1cc(F)ccc1-c1cc(N2CC[C@@H](O)[C@H]2CO)ncc1N(C)C(=O)C(C)(C)c1cc(C(F)(F)F)cc(C(F)(F)F)c1 |  | 17.1 µM (active)
40 | CCCCCCCCCC[N+](C)(CCCCCCCCCC)CCC[Si](OC)(OC)OC |  | 24.5 µM (active)
